Screening results (PubChem BioAssay)
Sampled rows, rich in hits. Any-hit rate of the full collection: about 3.1%.
p53null 32C kill: selectivity test: cytotoxicity in p53 null cells, permissive temperature. H1299-neo p53 null cells, ATP luminescence, 24 h, 32C. Potency, µM (series often up to 46.1 µM), inactives show at the highest dose activity change, negative = cytotoxicity, usual class: cytotoxic. 0.62% of 55,000 active. AID 903;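 also: potency is read from the fitted curve at half-maximal effect; 0% = DMSO only and -100% = full killing by 100 µM tamoxifen; nearly all actives have a fitted effect of over 55% in size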
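H1299-neo (p53-null) cells, 600/well, were pre-incubated overnight at 37C, then exposed to compounds at up to 46 uM for 24 hr at 32C. Viability was measured as ATP content by luminescence, and AC50 values came from Hill fits.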
pS6 MEF inh: mTORC1 pathway inhibition measured by phospho-rpS6; 0.78% of 44,000 active; AID 493208; Tsc2-/- p53-/- MEF, phospho-rpS6 immunofluorescence/PI, 24 h; Potency, µM (titrated, usually from 38.3 µM), inactives show at the top dose activity change, negative = inhibition, most hits filed as inhibitors;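 also: potency is read from the fitted curve at half-maximal effect; plate controls were DMSO for no effect and rapamycin for full effect; nearly all actives have a fitted effect of over 50% in size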
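Cell-based qHTS: Tsc2-/- p53-/- MEF, 24 h cpd, 37 °C; fix/perm, anti-phospho-S6 Alexa-488 + PI; Acumen 488 nm scan; pS6/PI ratio, % positive cells; rapamycin 7.5 nM = inhibition ref; PI count = viability.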
PMP22 txn: modulates PMP22 transcription in S16 Schwann cells; S16 Pmp22-F2sN Schwann cells, FLuc/NLuc coincidence luminescence, 24 h; 2% of 43,000 active; AID 1508649; Potency, µM (top dose mostly 57.5 µM), without a hit: at the top dose activity change, negative = inhibition, actives largely listed as inhibitors; active = clear falling dose curves in both reporters; inconclusive = both reporters move, but less clearly or upward; inactive = either reporter flat; the % is the NLuc reporter signal; also: potency is read from the fitted curve at half-maximal effect; % is scaled to controls: 0 for no effect and ±100 for the full control effect
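Schwann cells carrying the coincidence reporter were exposed to library compounds for 24 h at 37C, then lysed and read for FLuc and, after quenching, NLuc luminescence on a CCD imager.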
S16 F2sN tox: cytotoxicity in S16 Pmp22-F2sN Schwann cells; 0.48% of 43,000 active; S16 Pmp22-F2sN Schwann cells (luciferase reporters placed in the Pmp22 gene) viability, CellTiter-Glo, 24 h; AID 1508642; Potency, µM (top dose mostly 57.5 µM), for inactives: top-dose activity change, negative = cytotoxicity, hits mostly cytotoxic; also: potency is read from the fitted curve at half-maximal effect; % is scaled to controls: 0 for no effect and ±100 for the full control effect; nearly all actives have a fitted effect of over 65% in size
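Rat S16 Schwann reporter line, 24 h treatment with library compounds delivered at 23 nL per well. Cell viability by CellTiter-Glo luminescence.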
p53null 39C tox: kills p53 null cells at the nonpermissive temperature; H1299 p53-null (neo) cells, 39C, ATPlite viability, 24 h; Potency, µM (series often up to 46.1 µM), for the others: at the highest dose activity, negative = cell killing, actives largely listed as cytotoxic; 0.97% of 55,000 active;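 also: potency is read from the fitted curve at half-maximal effect; 0% = DMSO only and -100% = full killing by 100 µM tamoxifen; nearly all actives have a fitted effect of over 50% in size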
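Temperature-shift cytotoxicity format: compound titrations on p53-null or A138V-expressing H1299 cells held 24 hr at 39C, cell ATP then measured, AC50 from Hill model.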
SKOV3 invasion: ovarian cancer metastasis inhibition, 3D TME model | AID 1963576 | SKOV3ip1-GFP adhesion/invasion on 3D omental model, fluorescence | Potency, µM (top dose mostly 45.8 µM), for the others: at the top dose activity change, negative = inhibition, hits mostly inhibitors | 0.1% of 46,000 active;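 also: potency is read from the fitted curve at half-maximal effect; plate controls were DMSO wells for no effect and tomatine positive control wells for full effect; nearly all actives have a fitted effect of over 65% in size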
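qHTS, 4-pt dose (0.36-46 umol/L); SKOV3ip1-GFP, 1,200 cells/well, no FBS; primary omental fibroblast/mesothelial co-culture 48 h pre-grown; 2 h RT + 16 h 37 C; PBS wash, 4% PFA; GFP count 488/509 nm.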
NLuc saturating: NanoLuc enzyme inhibition artifact for PMP22 screen; shares compounds with PMP22 txn; Secreted NLuc enzyme (filtered S16 cell medium), Nano-Glo luminescence; Potency, µM (doses to about 57.5 µM), without a hit: at the highest dose activity change, negative = inhibition, hits mostly inhibitors; 4% of 690 active; AID 1508638; also: potency is read from the fitted curve at half-maximal effect; % is scaled to controls: 0 for no effect and ±100 for the full control effect
NLuc Km counter: counter-screen for PMP22 expression modulators: NanoLuc inhibition at Km | 5% of 690 active | secreted NLuc enzyme, coelenterazine luminescence, Km conditions | shares compounds with PMP22 txn | Potency, µM (highest dose often 57.5 µM), without a hit: at the top dose activity change, negative = inhibition, hits mostly inhibitors; also: potency is read from the fitted curve at half-maximal effect; % is scaled to controls: 0 for no effect and ±100 for the full control effect
FLuc ctr PMP22: counter-screen for PMP22 expression modulators: firefly luciferase inhibition. shares compounds with PMP22 txn. Potency, µM (highest dose often 57.5 µM), for inactives: at the top dose activity, negative = inhibition, actives largely listed as inhibitors. purified P. pyralis FLuc, luminescence, 10 min. 690 tested, under 10 active; also: % of control where 0% means no effect
Target sequence (P08659 whole entry, looked up): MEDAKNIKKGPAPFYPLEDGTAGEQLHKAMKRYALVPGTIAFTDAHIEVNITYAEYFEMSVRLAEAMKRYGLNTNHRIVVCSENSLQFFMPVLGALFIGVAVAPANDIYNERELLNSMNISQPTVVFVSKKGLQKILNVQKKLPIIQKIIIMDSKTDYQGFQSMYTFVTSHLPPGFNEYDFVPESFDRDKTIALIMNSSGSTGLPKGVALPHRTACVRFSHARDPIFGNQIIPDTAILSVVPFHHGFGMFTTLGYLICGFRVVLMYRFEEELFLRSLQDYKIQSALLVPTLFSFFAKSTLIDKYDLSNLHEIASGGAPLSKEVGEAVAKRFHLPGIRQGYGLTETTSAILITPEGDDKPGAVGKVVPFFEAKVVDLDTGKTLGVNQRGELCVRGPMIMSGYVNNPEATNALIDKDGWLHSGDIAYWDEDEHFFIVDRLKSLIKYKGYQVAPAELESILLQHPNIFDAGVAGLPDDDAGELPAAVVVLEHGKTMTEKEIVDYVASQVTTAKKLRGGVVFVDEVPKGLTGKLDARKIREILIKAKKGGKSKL
S16 F2sN tox cnf: S16 Schwann cell cytotoxicity, confirmatory; shares compounds with PMP22 txn; S16 Schwann cells viability, CellTiter-Glo ATP luminescence, 24 h; Potency, µM (doses to about 57.5 µM), without a hit: at the highest dose activity change, negative = viability loss, usual class: cytotoxic; 7% of 690 active; also: potency is read from the fitted curve at half-maximal effect; % is scaled to controls: 0 for no effect and ±100 for the full control effect
PMP22 txn conf: PMP22 transcription modulation, confirmatory | shares compounds with PMP22 txn | S16 Schwann cells Pmp22-F2sN, dual luciferase, 24 h | Potency, µM (doses to about 57.5 µM), inactives show top-dose activity change, negative = inhibition, most hits filed as inhibitors | 22% of 690 active | AID 1508646; active = clear falling dose curves in both reporters; inconclusive = both reporters move, but less clearly or upward; inactive = either reporter flat; the % is the FLuc reporter signal; also: potency is read from the fitted curve at half-maximal effect
PMP22 HiBiT cnf: rat PMP22 protein level modulation, confirmatory | shares compounds with PMP22 txn | S16 Schwann cells Pmp22-HiBiT, luminescence, 48 h | Potency, µM (series often up to 27.9 µM), for the others: at the highest dose activity change, negative = inhibition, hits mostly inhibitors | 95 tested, under 10 active
Numbers without * were called inactive; i = inactive; ? = inconclusive; / = not tested or not shown. Unless noted, calls follow the shape of the dose curve; as a rule, active = well fitted curve in the direction sought with a large enough effect; inconclusive = small, poorly fitted or top-dose-only effect, or another doubt; inactive = no such curve, though single readings can be large; an effect the other way counts as inactive or inconclusive.

SMILES	p53null 32C kill	pS6 MEF inh	PMP22 txn	S16 F2sN tox	p53null 39C tox	SKOV3 invasion	NLuc saturating	NLuc Km counter	FLuc ctr PMP22	S16 F2sN tox cnf	PMP22 txn conf	PMP22 HiBiT cnf
COc1ccc(NC(=O)Cn2c(=O)c3cccn3c3ccccc32)cc1Cl	15.8%	-1.4%	?	11.7%	90.2%	-6.4%	/	/	/	/	/	/
C#C[C@]1(O)C=C[C@@H]2[C@@H]3CCC4=CC(=O)CC[C@@H]4[C@H]3CC[C@@]21CC	/	/	/	/	/	-4.3%	/	/	/	/	/	/
Cc1c(Cl)cccc1NC(=O)c1oc2ccc(S(=O)(=O)N3CCC4(CC3)OCCO4)cc2c1C	-0.5%	13.1µM*	13.9µM*	?	-0.4%	-0.2%	-15.4%	-3.1%	-4.5%	-23.8%	?	15.2%
COc1cccc2c1[C@]13CCN(CC4CC4)[C@H](C2)[C@]1(OC)CCC(=O)C3	/	/	/	/	/	0.4%	/	/	/	/	/	/
CO[C@H]1CCC(O[C@H]2C[C@H]([C@]3(C)CC[C@]4(C[C@H](O)[C@@H](C)[C@@H]([C@@H](C)C=C(C)C(=O)[C@H](C)C[C@H](C)C(=O)O)O4)O3)O[C@]3(O[C@@H]([C@H]4O[C@@](O)(CO)[C@H](C)C[C@H]4C)C[C@H]3C)[C@H]2C)O[C@H]1C (some centres undefined)	/	/	/	/	/	-19.5%	/	/	/	/	/	/
Cc1ccccc1Cn1cccc(C(=O)Nc2nc3ccccc3s2)c1=O	10µM*	-0.2%	-12.8%	0.5%	13.7%	i	/	/	/	/	/	/
CCc1ccc(OCC(=O)Nc2cc3oc4ccccc4c3cc2OC)cc1	?	1.2%	6.45µM*	4.4%	-22.5%	i	5.5%	2.0%	3.1%	-13.0%	18.3µM*	10.8%
O=C(Nc1ccc(Cl)c(C(F)(F)F)c1)c1ccc2c(c1)CCN2S(=O)(=O)c1ccccc1	15.7%	8.26µM*	?	22.4µM*	-2.0%	i	/	/	/	/	/	/
